# From PubChem BioAssay (Tox21)
# Records with an inconclusive call do not appear. A call without a number means that no potency is given here. Activity calls are given as the source filed them. Unless noted, calls follow the shape of the dose curve; as a rule, active = well fitted cell-killing curve with a large enough effect in the repeat runs; inconclusive = weak or mixed curves, or effect the other way; inactive = no such curve, though single readings can be large or run the other way.
# Experiment: qHTS assay to identify small molecule agonists of the endoplasmic reticulum stress response signaling pathway (AID 1159516; active = well fitted activation curve with a large enough effect in the signal ratio in the repeat runs, not every such curve was filed as active; the % refers to the signal ratio)
# Conditions: ESRE-bla HeLa, ER stress beta-lactamase reporter, 5 h; series mostly up to 61 µM
# Method in brief: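 Fluorescence at 460 and 530 nm (405 nm excitation) reports beta-lactamase from an ER stress response element in HeLa cells treated 5 hr at 37 C.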
row,Structure (SMILES),outcome
1,NCCNc1cccc2ccccc12,inactive
2,CC(C)CC(C)CC(O)CC(C)C (stereo not drawn),inactive
3,CC1=C(/C=C/C(C)=C/C=C/C(C)=C/C(=O)O)C(C)(C)CCC1,inactive
4,NC(N)=NC(N)=NCCc1ccccc1,inactive
5,CCOC(=O)C(C)(C)Oc1ccc(Cl)cc1,inactive
6,Cc1cccc(C)c1O,inactive
7,NC(=O)N1c2ccccc2C=Cc2ccccc21,inactive
8,C=CCOC(=O)CC(C)C,inactive
9,CCN(CC)CCOC(=O)c1ccc(N)cc1,inactive
10,CC(=O)/C=C/C1=C(C)CCCC1(C)C,inactive
11,CC(=O)Oc1ccccc1C(=O)O,inactive
12,CC(=O)OC/C=C(C)/C=C/C=C(C)/C=C/C1=C(C)CCCC1(C)C,inactive
13,O=C1CCCCCN1,inactive
14,CN(C)Cc1cc(CN(C)C)c(O)c(CN(C)C)c1,inactive
15,C/C=C/c1ccc(O)c(OC)c1,inactive
16,CC(C)(C)CC(C)(C)c1ccc(O)c(-n2nc3ccccc3n2)c1,inactive
17,N[C@@H](Cc1c[nH]c2ccc(O)cc12)C(=O)O,inactive
18,C1CNCCN1,inactive
19,CC(C)=CCC/C(C)=C/CO,inactive
20,COc1ccccc1O,inactive
21,OC[C@@H](O)[C@@H](O)[C@H](O)[C@H](O)CO,inactive
22,C#C[C@]1(O)CC[C@H]2[C@@H]3CCc4cc(O)ccc4[C@H]3CC[C@@]21C,inactive
23,NC(=O)c1ccc([N+](=O)[O-])cc1Cl,inactive
24,C[C@]12CC[C@@H]3c4ccc(O)cc4CC[C@H]3[C@@H]1CCC2=O,inactive
25,COc1ccccc1NC(=O)CC(C)=O,inactive
26,O=C1OC(c2ccc(O)cc2)(c2ccc(O)cc2)c2ccccc21,inactive
27,C#C[C@]1(O)CC[C@H]2[C@@H]3CCC4=CC(=O)CC[C@@H]4[C@H]3CC[C@@]21CC,inactive
28,C[C@]12CC[C@@H]3c4ccc(O)cc4C[C@@H](CCCCCCCCCS(=O)CCCC(F)(F)C(F)(F)F)[C@H]3[C@@H]1CC[C@@H]2O (stereo partly drawn),inactive

# Experiment: qHTS assay to identify small molecule agonists of the endoplasmic reticulum stress response signaling pathway - cell viability counter screen (AID 1159517; calls by dose curve; also: nearly all actives have a fitted effect of over 50% in size; also: potency is read from the fitted curve at half-maximal effect)
# Conditions: ESRE-bla HeLa viability, CellTiter-Glo luminescence, 5 h; series mostly up to 61 µM
# Method in brief: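 Cytotoxicity of test compounds toward ESRE-bla HeLa cells was assessed after 5 hr exposure. The luminescent CellTiter-Glo signal was measured 30 min after reagent addition.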
row,Structure (SMILES),Potency
1,NCCNc1cccc2ccccc12,inactive
2,CC(C)CC(C)CC(O)CC(C)C (stereo not drawn),inactive
3,CC1=C(/C=C/C(C)=C/C=C/C(C)=C/C(=O)O)C(C)(C)CCC1,43.7 µM (active)
4,NC(N)=NC(N)=NCCc1ccccc1,inactive
5,COc1cc2c(c(OC)c1OC)-c1ccc(OC)c(=O)cc1[C@@H](NC(C)=O)CC2,inactive
6,CCOC(=O)C(C)(C)Oc1ccc(Cl)cc1,inactive
7,Cc1cccc(C)c1O,inactive
8,NC(=O)N1c2ccccc2C=Cc2ccccc21,inactive
9,C=CCOC(=O)CC(C)C,inactive
10,CCN(CC)CCOC(=O)c1ccc(N)cc1,inactive
11,CC(=O)/C=C/C1=C(C)CCCC1(C)C,inactive
12,CC(=O)Oc1ccccc1C(=O)O,inactive
13,CC(=O)OC/C=C(C)/C=C/C=C(C)/C=C/C1=C(C)CCCC1(C)C,inactive
14,Nc1ccc(N=Nc2ccccc2)c(N)n1,inactive
15,O=C1CCCCCN1,inactive
16,CN(C)Cc1cc(CN(C)C)c(O)c(CN(C)C)c1,inactive
17,C/C=C/c1ccc(O)c(OC)c1,inactive
18,CC(C)(C)CC(C)(C)c1ccc(O)c(-n2nc3ccccc3n2)c1,inactive
19,N[C@@H](Cc1c[nH]c2ccc(O)cc12)C(=O)O,inactive
20,C1CNCCN1,inactive
21,CC(C)=CCC/C(C)=C/CO,inactive
22,COc1ccccc1O,inactive
23,OC[C@@H](O)[C@@H](O)[C@H](O)[C@H](O)CO,inactive
24,C#C[C@]1(O)CC[C@H]2[C@@H]3CCc4cc(O)ccc4[C@H]3CC[C@@]21C,inactive
25,NC(=O)c1ccc([N+](=O)[O-])cc1Cl,inactive
26,C[C@]12CC[C@@H]3c4ccc(O)cc4CC[C@H]3[C@@H]1CCC2=O,inactive
27,COc1ccccc1NC(=O)CC(C)=O,inactive
28,O=C1OC(c2ccc(O)cc2)(c2ccc(O)cc2)c2ccccc21,inactive
29,C#C[C@]1(O)CC[C@H]2[C@@H]3CCC4=CC(=O)CC[C@@H]4[C@H]3CC[C@@]21CC,inactive
30,C[C@]12CC[C@@H]3c4ccc(O)cc4C[C@@H](CCCCCCCCCS(=O)CCCC(F)(F)C(F)(F)F)[C@H]3[C@@H]1CC[C@@H]2O (stereo partly drawn),inactive

# Experiment: qHTS assay to identify small molecule antagonists of the retinoid-related orphan receptor gamma (ROR-gamma) signaling pathway - cell viability counter screen (AID 1159520); also: nearly all actives have a fitted effect of over 50% in size
# Conditions: Tet-on RORgamma CHO cells viability, ATP luminescence, 16 h; series mostly up to 92.4 µM
# Method in brief: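 Tet-on ROR gamma CHO cells (1,000/well) were plated 4 hr, given compounds in DMSO for 2 hr at 37 C, then induced with 1 uM final doxycycline for 16 hr. Viability was read as ATP by CellTiter-Glo luminescence after 30 min.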
row,Structure (SMILES),outcome
1,NCCNc1cccc2ccccc12,inactive
2,CC(C)CC(C)CC(O)CC(C)C (stereo not drawn),inactive
3,CC1=C(/C=C/C(C)=C/C=C/C(C)=C/C(=O)O)C(C)(C)CCC1,inactive
4,NC(N)=NC(N)=NCCc1ccccc1,inactive
5,COc1cc2c(c(OC)c1OC)-c1ccc(OC)c(=O)cc1[C@@H](NC(C)=O)CC2,inactive
6,CCOC(=O)C(C)(C)Oc1ccc(Cl)cc1,inactive
7,Cc1cccc(C)c1O,inactive
8,NC(=O)N1c2ccccc2C=Cc2ccccc21,inactive
9,C=CCOC(=O)CC(C)C,inactive
10,CCN(CC)CCOC(=O)c1ccc(N)cc1,inactive
11,CC(=O)/C=C/C1=C(C)CCCC1(C)C,inactive
12,CC(=O)Oc1ccccc1C(=O)O,inactive
13,CC(=O)OC/C=C(C)/C=C/C=C(C)/C=C/C1=C(C)CCCC1(C)C,inactive
14,Nc1ccc(N=Nc2ccccc2)c(N)n1,inactive
15,O=C1CCCCCN1,inactive
16,CN(C)Cc1cc(CN(C)C)c(O)c(CN(C)C)c1,inactive
17,C/C=C/c1ccc(O)c(OC)c1,inactive
18,CC(C)(C)CC(C)(C)c1ccc(O)c(-n2nc3ccccc3n2)c1,inactive
19,N[C@@H](Cc1c[nH]c2ccc(O)cc12)C(=O)O,inactive
20,C1CNCCN1,inactive
21,CC(C)=CCC/C(C)=C/CO,inactive
22,COc1ccccc1O,inactive
23,OC[C@@H](O)[C@@H](O)[C@H](O)[C@H](O)CO,inactive
24,C#C[C@]1(O)CC[C@H]2[C@@H]3CCc4cc(O)ccc4[C@H]3CC[C@@]21C,inactive
25,NC(=O)c1ccc([N+](=O)[O-])cc1Cl,inactive
26,C[C@]12CC[C@@H]3c4ccc(O)cc4CC[C@H]3[C@@H]1CCC2=O,inactive
27,COc1ccccc1NC(=O)CC(C)=O,inactive
28,O=C1OC(c2ccc(O)cc2)(c2ccc(O)cc2)c2ccccc21,inactive
29,C#C[C@]1(O)CC[C@H]2[C@@H]3CCC4=CC(=O)CC[C@@H]4[C@H]3CC[C@@]21CC,inactive
30,C[C@]12CC[C@@H]3c4ccc(O)cc4C[C@@H](CCCCCCCCCS(=O)CCCC(F)(F)C(F)(F)F)[C@H]3[C@@H]1CC[C@@H]2O (stereo partly drawn),inactive
